Results filed as inconclusive are left out. Where a call stands in place of a potency, no number is given. Activity calls are given as the source filed them. Unless noted, calls follow the shape of the dose curve; as a rule, active = well fitted curve in the direction sought with a large enough effect; inconclusive = small, poorly fitted or top-dose-only effect, or another doubt; inactive = no such curve, though single readings can be large; an effect the other way counts as inactive or inconclusive.
Tests used:
[1] = molecular target: Chromobox protein homolog 1 (Homo sapiens) (UniProt P83916); test: qHTS Validation Assay for Inhibitors of HP1-beta Chromodomain Interactions with Methylated Histone Tails (AID 488953); also: potency is read from the fitted curve at half-maximal effect; nearly all actives have a fitted effect of over 50% in size
How it was run: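 Compounds pinned into a preassembled complex of HP1-beta and trimethyl-K9 histone H3(1-18) biotin peptide (50 nM each; PBS pH 7.4, 0.01% Tween-20). After 30 min, bead-based AlphaScreen detection followed.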

[2] = molecular target: D(1A) dopamine receptor (Homo sapiens) (UniProt P21728); test: HTS Assay for Allosteric Agonists of the Human D1 Dopamine Receptor: Primary Screen for Potentiators (AID 488982)
How it was run: (§1)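 Calcium flux in an inducible, force-coupled HEK293 Trex D1 line (overnight at 30 C): agonist mode is the 180 s kinetic read after compound; potentiator mode is the following 180 s read after dopamine at EC20.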

[3] = Inducers of the Endoplasmic Reticulum Stress Response (ERSR) in human glioma: Validation (AID 504836)
How it was run: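 ERSR induction read as luciferase luminescence (Bright-Glo, 10 min at room temperature) in stably transfected human U87-MG glioma cells exposed to compounds for 16 h, using GRP78 as sensor.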

[4] = molecular target: Ubiquitin carboxyl-terminal hydrolase 1 (Homo sapiens) (UniProt O94782); test: Inhibitors of USP1/UAF1: Pilot qHTS (AID 504865); also: nearly all actives have a fitted effect of over 35% in size; also: potency is read from the fitted curve at half-maximal effect
How it was run: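 Deubiquitinase activity followed as kinetic rhodamine fluorescence release from 150 nM Ub-Rho. 1 nM USP1/UAF1 with compound, after 15 min room-temperature preincubation, in HEPES pH 7.8 buffer containing TCEP, EDTA, BSA and Tween-20.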

[5] = molecular target: M-phase phosphoprotein 8 (Homo sapiens) (UniProt Q99549); test: qHTS Validation Assay for Inhibitors for MPP8 Chromodomain Interactions with Methylated Histone Tails (AID 488949);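 also: AlphaScreen signal from MPP8 chromodomain bound to biotinylated H3K9me3 peptide; top concentration of the series differs between compounds; nearly all actives have a fitted effect of over 55% in size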
How it was run: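 AlphaScreen proximity signal from streptavidin donor and Ni-chelate acceptor beads (10 ug/mL each) reported binding of MPP8 to trimethyl-K9 H3(1-18) peptide, both at 50 nM. The complex formed 30 min before a 30 min compound exposure at room temperature, in PBS pH 7.4.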

[6] = molecular target: Transient receptor potential cation channel subfamily V member 1 (Homo sapiens) (UniProt Q8NER1); test: HTS Assay for Compounds that Act as Enhancers of the Vanilloid Receptor 1 (AID 488979)
How it was run: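 Calcium influx kinetics via Fluo-8 (480/520 nm) in TRPV1-expressing cells, 2000/well cultured overnight at 35.5C. Compound-alone read 3 min (agonist phase), followed by EC20 capsaicin challenge for 2 min (enhancer phase).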

[7] = molecular target: Thyrotropin receptor (Homo sapiens) (UniProt P16473); test: qHTS Assay for Antagonists of the Thyroid Stimulating Hormone Receptor (AID 488980); also: series mostly up to about 58 µM
How it was run: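 Inhibition of cAMP raised by EC80 TSH (4 nM final) was read by HTRF, with lysate cAMP competing against cAMP-d2 for cryptate antibody after 30 min at room temperature. The cells were transfected HEK293 held in phosphodiesterase inhibitor RO 20-1724 at 70 uM.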

[8] = molecular target: DNA dC->dU-editing enzyme APOBEC-3G (Homo sapiens) (UniProt Q9HC16); test: qHTS for inhibitors of Vif-A3G interactions: Validation (AID 588379)
How it was run: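 Yellow fluorescence (Ex 488, Em 500-530) of Vif-coexpressing HeLa A3G-eYFP cells, scanned by Acumen cytometer, reports blocked A3G degradation. Cells plated at 700/well overnight at 37 deg C before compound addition, then a further overnight compound incubation at 37 deg C.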

[9] = molecular target: ATP-dependent 6-phosphofructokinase (Trypanosoma brucei brucei) (UniProt O15648); test: qHTS Assay to Find Inhibitors of T. brucei phosphofructokinase: hit validation (AID 492961);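 also: luminescence reports ADP formed as PFK phosphorylates fructose-6-phosphate with ATP; series mostly up to about 51 µM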
How it was run: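 ADP-Glo luminescence read-out of ADP formed by 1.25 nM PFK from 0.1 mM ATP and 0.5 mM F6P (TEA pH 8.0, 45 min, RT). Compounds titrated; activity normalized to no-enzyme and full-enzyme controls.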

[10] = molecular target: Methanococcus maripaludis chaperonin (MmCpn) (UniProt Q6LX38); test: High-Throughput Screening for Modulators of Cytosolic Chaperonin Activity: MmCpn Primary Screen (AID 488978);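 also: 50 nM MmCpn enzyme hydrolysing 30 µM ATP at 37 °C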
How it was run: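 ATPase activity of 50 nM MmCpn was assayed with 30 uM ATP, 10 minutes at 37C, after a 5 min compound preincubation at room temperature. ADP production was read as HTRF emission at 590 and 665 nm.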

[11] = molecular target: D(1A) dopamine receptor (Homo sapiens) (UniProt P21728); test: HTS Assay for Allosteric Agonists of the Human D1 Dopamine Receptor: Primary Screen for Agonists (AID 488981)
How it was run: as §1

[12] = molecular target: D(1A) dopamine receptor (Homo sapiens) (UniProt P21728); test: HTS Assay for Allosteric Agonists of the Human D1 Dopamine Receptor: Primary Screen for Antagonists (AID 488983);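 also: calcium flux response to an EC80 dopamine challenge measured with no-wash dye; nearly all actives have a fitted effect of over 65% in size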; also: potency is read from the fitted curve at half-maximal effect
How it was run: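 In this primary screen, compounds are applied to calcium-dye-loaded HEK293 T-REx cells with force-coupled D1 expression induced overnight at 30 C. An EC80 of dopamine follows the 180 s compound phase, and calcium is monitored for a further 180 s.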

[13] = Validation screen for small molecules that induce genotoxicity in human embryonic kidney (HEK293T) cells expressing luciferase-tagged ELG1 (AID 493106)
How it was run: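 In this validation screen, increased ELG1-luciferase signal flags compounds causing genetic stress. HEK293T reporter cells are treated 16 hr (37 °C, 5% CO2), developed with ONE-Glo for 30 min at room temperature, and imaged on a CCD-based reader.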

[14] = molecular target: ATPase family AAA domain-containing protein 5 (Homo sapiens) (UniProt Q96QE3); test: Validation screen for small molecules that inhibit ELG1-dependent DNA repair in human embryonic kidney (HEK293T) cells expressing luciferase-tagged ELG1 (AID 493107);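 also: cells co-treated with the DNA-damaging agent 5-fluorouridine alongside compound; series mostly up to about 46 µM; inhibitors lower the ELG1-luciferase luminescence signal; nearly all actives have a fitted effect of over 70% in size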
How it was run: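 Compounds reducing 5-fluorouridine-driven ELG1-luciferase signal in HEK293T cells were scored; exposure lasted 16 hr at 37 °C with luminescence detected via ONE-Glo.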

[15] = molecular target: Thyrotropin-releasing hormone receptor (Homo sapiens) (UniProt P34981); test: qHTS for Small Molecule Agonists and Allosteric Enhancers of Human TRH Receptor: Validation Screen for Agonists (AID 493127;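 active = calcium activation more than 3 SD above the typical response in the agonist read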;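 also: intracellular calcium rise by fluo-8 fluorescence before TRH EC20 addition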); details: TRH receptor agonist cell assay; at 2 µM; stronger effect = higher value
How it was run: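 Kinetic fluorescence assay of agonist-induced calcium release: overnight-plated TRHR cells, room-temperature fluo-8 loading, baseline then compound addition with per-second reads.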

[16] = Nrf2 qHTS screen for inhibitors: Validation (AID 493153; active = well fitted inhibition curve with a large enough effect in the main read-out, with a control signal flat, not every such curve was filed as active); details: Potency: luciferase luminescence; viability change: measured here: cytotoxicity max response
How it was run: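 In this counterscreened reporter format, each well gives two signals: CellTiter-Fluor fluorescence for cytotoxicity and ARE-luciferase luminescence for Nrf2 function. A549 ARE_Fluc cells in 5% FBS OPTI-MEM were exposed to compound titrations for 18-24 h.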

[17] = qHTS for Inhibitors of Cell Surface uPA Generation: Validation Assay (AID 493164);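 also: RAW 264.7 macrophage cells exposed to compound for 18 h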
How it was run: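 Compounds are titrated over seven points (2.45 nM–38.3 uM final) onto pre-plated RAW 264.7 cells and incubated for 18 h. Retained intracellular ATP, measured with ATP-Lite, indicates blocked lethal factor entry.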

[18] = molecular target: Peptidyl-prolyl cis-trans isomerase NIMA-interacting 1 (Homo sapiens) (UniProt Q13526); test: qHTS Validation Assay to Find Inhibitors of Pin1 (AID 504536; active = well fitted inhibition curve with a large enough effect in the polarisation, with a control signal flat, not every such curve was filed as active; the % refers to the polarisation)
How it was run: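 Fluorescence polarization competition: compounds (titration) displace HiFluor-488-labeled Pin1-1b peptide from Pin1 (0.3 uM final) in pH 7.5 HEPES buffer with DTT, 10 min at room temperature; %Activity normalized to no-enzyme wells, curves fitted.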

[19] = molecular target: Phosphoglycerate kinase, glycosomal (Trypanosoma brucei brucei) (UniProt P07378); test: qHTS Validation Assay to Find Inhibitors of Phosphoglycerate Kinase (AID 504547)
How it was run: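 Luminescence end-point (Kinase-Glo Plus, 10 min) after a 60 min room-temperature coupled reaction. GAPDH at 100nM final supplies 1,3-BPG to PGK. Buffer: 100mM TEA pH 7.6, 5mM MgCl2, 0.01% Tween-20. Wells lacking PGK served as controls.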

[20] = molecular target: phosphoglycerate mutase (Leishmania major) (UniProt Q4Q090); test: qHTS Validation Assay to Find Inhibitors of Phosphoglycerate Mutase (AID 504548); also: series mostly up to about 58 µM
How it was run: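 Lm PGAM 1.25nM final; 100 mM TEA pH 7.6, 5 mM MgCl2, 0.01% Tween-20; 45 min RT; Kinase-GloPlus, 10 min; end-point luminescence. Enzyme-free wells as negative controls.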

Sequence of ATP-dependent 6-phosphofructokinase (Trypanosoma brucei brucei) (O15648 whole entry, looked up): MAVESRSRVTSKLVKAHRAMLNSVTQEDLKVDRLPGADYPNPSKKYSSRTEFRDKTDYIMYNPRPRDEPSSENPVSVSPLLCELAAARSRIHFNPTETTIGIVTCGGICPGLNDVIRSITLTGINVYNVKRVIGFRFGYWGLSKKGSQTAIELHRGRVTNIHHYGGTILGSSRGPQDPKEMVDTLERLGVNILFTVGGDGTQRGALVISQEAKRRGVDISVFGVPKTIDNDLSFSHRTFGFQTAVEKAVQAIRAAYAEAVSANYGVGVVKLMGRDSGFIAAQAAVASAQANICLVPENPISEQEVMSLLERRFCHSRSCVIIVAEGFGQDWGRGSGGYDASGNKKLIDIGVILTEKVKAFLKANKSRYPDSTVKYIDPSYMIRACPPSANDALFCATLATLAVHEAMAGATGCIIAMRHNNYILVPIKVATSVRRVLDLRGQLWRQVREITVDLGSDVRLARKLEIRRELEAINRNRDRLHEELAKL
Sequence of D(1A) dopamine receptor (Homo sapiens) (P21728 whole entry, looked up): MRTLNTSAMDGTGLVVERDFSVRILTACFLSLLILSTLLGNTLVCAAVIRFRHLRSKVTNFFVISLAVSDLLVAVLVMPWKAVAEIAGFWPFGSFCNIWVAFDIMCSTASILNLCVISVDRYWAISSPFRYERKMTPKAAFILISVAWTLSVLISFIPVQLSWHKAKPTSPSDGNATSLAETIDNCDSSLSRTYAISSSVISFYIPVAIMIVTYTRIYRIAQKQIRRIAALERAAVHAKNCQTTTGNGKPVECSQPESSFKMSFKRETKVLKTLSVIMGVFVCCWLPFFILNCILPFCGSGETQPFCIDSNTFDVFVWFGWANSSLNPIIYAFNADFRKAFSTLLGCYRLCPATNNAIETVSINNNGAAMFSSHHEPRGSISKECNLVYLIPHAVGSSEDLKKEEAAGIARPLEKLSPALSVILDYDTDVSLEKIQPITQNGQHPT
Sequence of Ubiquitin carboxyl-terminal hydrolase 1 (Homo sapiens) (O94782 whole entry, looked up): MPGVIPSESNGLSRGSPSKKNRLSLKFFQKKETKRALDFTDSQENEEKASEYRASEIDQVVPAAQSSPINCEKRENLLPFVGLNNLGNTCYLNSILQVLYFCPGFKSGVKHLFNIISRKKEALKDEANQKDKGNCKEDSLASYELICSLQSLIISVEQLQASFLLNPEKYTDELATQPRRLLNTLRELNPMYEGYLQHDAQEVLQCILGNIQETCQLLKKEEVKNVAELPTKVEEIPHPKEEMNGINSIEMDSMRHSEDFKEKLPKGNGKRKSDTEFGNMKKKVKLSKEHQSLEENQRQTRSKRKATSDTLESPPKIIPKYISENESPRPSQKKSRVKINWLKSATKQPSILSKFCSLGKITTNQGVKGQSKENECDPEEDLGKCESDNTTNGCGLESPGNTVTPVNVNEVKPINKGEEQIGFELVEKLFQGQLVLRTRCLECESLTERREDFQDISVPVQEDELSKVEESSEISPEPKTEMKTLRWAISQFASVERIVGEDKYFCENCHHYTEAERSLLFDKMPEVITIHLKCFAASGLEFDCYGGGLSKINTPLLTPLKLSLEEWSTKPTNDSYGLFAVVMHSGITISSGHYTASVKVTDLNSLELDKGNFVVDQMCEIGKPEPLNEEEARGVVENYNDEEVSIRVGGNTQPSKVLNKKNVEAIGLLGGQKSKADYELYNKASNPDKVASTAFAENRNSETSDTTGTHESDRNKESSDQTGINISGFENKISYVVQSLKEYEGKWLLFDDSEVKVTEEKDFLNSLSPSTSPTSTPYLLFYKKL
Sequence of M-phase phosphoprotein 8 (Homo sapiens) (Q99549 whole entry, looked up): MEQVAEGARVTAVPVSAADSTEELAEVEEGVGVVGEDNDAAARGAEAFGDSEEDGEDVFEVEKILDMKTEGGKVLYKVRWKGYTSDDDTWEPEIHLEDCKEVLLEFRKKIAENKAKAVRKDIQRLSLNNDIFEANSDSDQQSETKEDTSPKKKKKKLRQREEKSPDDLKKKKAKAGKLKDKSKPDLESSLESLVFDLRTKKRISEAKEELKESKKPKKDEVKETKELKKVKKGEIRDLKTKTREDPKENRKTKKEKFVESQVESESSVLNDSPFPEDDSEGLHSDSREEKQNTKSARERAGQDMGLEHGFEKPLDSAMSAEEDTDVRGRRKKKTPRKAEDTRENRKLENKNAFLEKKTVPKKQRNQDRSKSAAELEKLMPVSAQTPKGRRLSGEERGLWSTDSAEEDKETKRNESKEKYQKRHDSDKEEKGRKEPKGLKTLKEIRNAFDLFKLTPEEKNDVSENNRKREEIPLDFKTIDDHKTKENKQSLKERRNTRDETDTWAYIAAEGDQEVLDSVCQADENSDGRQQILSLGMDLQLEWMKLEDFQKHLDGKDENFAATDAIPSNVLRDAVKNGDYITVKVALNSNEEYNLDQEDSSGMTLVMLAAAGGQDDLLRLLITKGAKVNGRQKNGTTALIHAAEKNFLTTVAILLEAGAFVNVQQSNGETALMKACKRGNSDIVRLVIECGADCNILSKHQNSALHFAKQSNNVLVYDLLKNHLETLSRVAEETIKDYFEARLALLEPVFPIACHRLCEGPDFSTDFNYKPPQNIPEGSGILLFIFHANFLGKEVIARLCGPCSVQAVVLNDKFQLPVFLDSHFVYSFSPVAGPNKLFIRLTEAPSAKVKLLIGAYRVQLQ
Sequence of Thyrotropin receptor (Homo sapiens) (P16473 whole entry, looked up): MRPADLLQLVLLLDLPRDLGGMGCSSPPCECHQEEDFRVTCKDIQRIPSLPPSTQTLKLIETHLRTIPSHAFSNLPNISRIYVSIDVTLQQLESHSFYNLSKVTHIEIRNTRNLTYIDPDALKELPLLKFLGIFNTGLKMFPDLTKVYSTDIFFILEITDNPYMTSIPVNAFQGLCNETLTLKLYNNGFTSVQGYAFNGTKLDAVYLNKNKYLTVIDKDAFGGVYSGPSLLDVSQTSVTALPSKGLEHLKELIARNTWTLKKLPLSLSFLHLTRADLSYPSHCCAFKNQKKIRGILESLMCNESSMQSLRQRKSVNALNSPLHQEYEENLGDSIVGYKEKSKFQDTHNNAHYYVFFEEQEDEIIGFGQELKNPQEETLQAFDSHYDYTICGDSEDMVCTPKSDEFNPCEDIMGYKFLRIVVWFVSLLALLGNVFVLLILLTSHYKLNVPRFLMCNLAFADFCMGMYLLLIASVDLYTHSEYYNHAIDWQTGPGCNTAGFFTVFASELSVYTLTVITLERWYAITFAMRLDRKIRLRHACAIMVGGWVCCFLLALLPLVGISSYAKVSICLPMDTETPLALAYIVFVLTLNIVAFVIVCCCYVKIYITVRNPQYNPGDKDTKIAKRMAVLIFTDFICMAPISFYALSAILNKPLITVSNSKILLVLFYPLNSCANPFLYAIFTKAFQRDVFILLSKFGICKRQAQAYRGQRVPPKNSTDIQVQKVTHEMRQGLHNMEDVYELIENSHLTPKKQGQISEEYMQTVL
Sequence of Transient receptor potential cation channel subfamily V member 1 (Homo sapiens) (Q8NER1 whole entry, looked up): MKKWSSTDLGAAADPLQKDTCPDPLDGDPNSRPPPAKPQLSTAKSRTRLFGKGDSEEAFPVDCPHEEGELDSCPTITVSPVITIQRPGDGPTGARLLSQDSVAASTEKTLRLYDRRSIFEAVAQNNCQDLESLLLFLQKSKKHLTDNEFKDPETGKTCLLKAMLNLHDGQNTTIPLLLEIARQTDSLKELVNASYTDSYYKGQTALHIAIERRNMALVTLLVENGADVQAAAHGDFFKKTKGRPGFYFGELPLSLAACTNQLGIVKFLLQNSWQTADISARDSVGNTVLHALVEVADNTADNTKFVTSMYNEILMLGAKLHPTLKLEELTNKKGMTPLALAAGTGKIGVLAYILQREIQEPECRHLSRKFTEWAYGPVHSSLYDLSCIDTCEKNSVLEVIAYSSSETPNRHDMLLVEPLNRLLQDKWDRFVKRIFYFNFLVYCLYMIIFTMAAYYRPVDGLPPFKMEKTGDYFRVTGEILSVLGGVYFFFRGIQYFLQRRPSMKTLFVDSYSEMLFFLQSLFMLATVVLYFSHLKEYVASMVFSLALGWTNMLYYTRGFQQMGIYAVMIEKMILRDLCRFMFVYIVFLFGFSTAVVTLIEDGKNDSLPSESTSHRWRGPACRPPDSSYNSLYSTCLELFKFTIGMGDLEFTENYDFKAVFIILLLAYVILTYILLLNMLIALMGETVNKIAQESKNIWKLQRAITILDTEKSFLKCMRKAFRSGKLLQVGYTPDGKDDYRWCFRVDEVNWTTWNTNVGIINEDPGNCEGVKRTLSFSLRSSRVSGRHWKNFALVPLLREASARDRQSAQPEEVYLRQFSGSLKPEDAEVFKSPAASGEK
Sequence of DNA dC->dU-editing enzyme APOBEC-3G (Homo sapiens) (Q9HC16 whole entry, looked up): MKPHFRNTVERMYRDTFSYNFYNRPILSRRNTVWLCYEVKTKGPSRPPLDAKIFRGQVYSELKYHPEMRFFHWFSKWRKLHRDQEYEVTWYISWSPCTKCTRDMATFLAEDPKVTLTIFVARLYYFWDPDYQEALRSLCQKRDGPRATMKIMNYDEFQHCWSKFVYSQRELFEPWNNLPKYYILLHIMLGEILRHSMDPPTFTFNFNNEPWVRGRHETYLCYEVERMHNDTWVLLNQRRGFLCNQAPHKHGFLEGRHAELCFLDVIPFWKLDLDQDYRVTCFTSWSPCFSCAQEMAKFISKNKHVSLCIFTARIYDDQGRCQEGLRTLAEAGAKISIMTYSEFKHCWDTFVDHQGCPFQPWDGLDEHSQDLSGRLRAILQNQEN
Sequence of Phosphoglycerate kinase, glycosomal (Trypanosoma brucei brucei) (P07378 whole entry, looked up): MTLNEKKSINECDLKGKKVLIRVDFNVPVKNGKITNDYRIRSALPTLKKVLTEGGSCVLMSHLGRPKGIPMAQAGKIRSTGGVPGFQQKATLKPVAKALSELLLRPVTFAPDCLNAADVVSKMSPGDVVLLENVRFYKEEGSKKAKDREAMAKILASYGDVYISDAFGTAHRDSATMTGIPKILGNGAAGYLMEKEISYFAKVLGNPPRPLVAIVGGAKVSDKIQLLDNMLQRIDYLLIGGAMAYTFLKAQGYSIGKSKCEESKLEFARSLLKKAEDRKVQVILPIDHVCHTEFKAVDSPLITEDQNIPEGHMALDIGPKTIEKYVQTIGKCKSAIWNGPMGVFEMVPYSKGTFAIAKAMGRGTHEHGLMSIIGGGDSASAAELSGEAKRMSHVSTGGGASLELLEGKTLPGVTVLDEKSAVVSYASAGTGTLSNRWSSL

With `OCCN1CCN(CCCN2c3ccccc3Sc3ccc(C(F)(F)F)cc32)CC1` the Potency [1] was 0.006 µM (active), the Potency [2] was “inactive” and the outcome [3] was “inactive”. The Potency [4] was 56.2 µM (active).

In the case of `CCC1C(=O)OCC1Cc1cncn1C` (configuration not stated), the Potency [5] is reported as “inactive”, the outcome [3] is reported as “inactive” and the Potency [4] is reported as “inactive”.

For `Clc1cccc(N2CCNCC2)c1`, the Potency [5] was “inactive”, the outcome [6] was “inactive” and the outcome [7] was “inactive”. For the same compound, the Potency [4] was “inactive” and the outcome [8] was “inactive”.

In the case of `COc1ccc(C(=O)c2c(C)n(CCN3CCOCC3)c3ccccc23)cc1`, the outcome [9] is reported as “inactive”.

In the case of `N[C@@H](Cc1ccc(N(CCCl)CCCl)cc1)C(=O)O`, the outcome [9] is reported as “inactive”.

For `Oc1cccc2cccnc12`, the outcome [9] was “inactive” and the Potency [4] was “inactive”.

For `CC1NCCOC1c1ccccc1` (configuration not stated), the outcome [9] was “inactive” and the Potency [4] was “inactive”.

In the case of `N#CC(C#N)=Cc1ccc(O)c(O)c1`, the outcome [10] is reported as “inactive”, the outcome [6] is reported as “inactive” and the outcome [7] is reported as “inactive”. For the same compound, the Potency [11] was “inactive”, the Potency [12] was “inactive” and the Potency [13] was “inactive”. The Potency [14] was “inactive”, the activation [15] was 1.19% (inactive) and the Potency [16] was “inactive”. For the same compound, the viability change [16] was -7.57%, the outcome [17] was “inactive” and the Potency [18] was “inactive”. For the same compound, the Potency [19] was “inactive”, the outcome [20] was “inactive” and the outcome [3] was “inactive”. For the same compound, the Potency [4] was “inactive” and the outcome [8] was “inactive”.

In the case of `CCN(CC)CCN1C(=O)CN=C(c2ccccc2F)c2cc(Cl)ccc21`, the outcome [9] is reported as “inactive” and the Potency [4] is reported as “inactive”.

In the case of `CN(C)CCC=C1c2ccccc2CCc2ccccc21`, the Potency [5] is reported as “inactive”, the Potency [2] is reported as “inactive” and the Potency [12] is reported as 1.12 µM (active). For the same compound, the outcome [3] was “inactive” and the Potency [4] was “inactive”.
